In all, about 310,000 compounds went through this assay and about 1,200 (0.39%) were called active. How the calls were made is not given here. A selection follows. Measured potencies and affinities stand elsewhere.
Target: Large T antigen (Simian virus 40) (UniProt P03070)
Assay: SV40 large T antigen inhibitors, biochemical (AID 1903)
Conditions: SV40 large T antigen ATPase/helicase inhibition assay; at 20 µM; active compounds read high

Large T antigen (Simian virus 40), sequence (P03070 whole entry, looked up): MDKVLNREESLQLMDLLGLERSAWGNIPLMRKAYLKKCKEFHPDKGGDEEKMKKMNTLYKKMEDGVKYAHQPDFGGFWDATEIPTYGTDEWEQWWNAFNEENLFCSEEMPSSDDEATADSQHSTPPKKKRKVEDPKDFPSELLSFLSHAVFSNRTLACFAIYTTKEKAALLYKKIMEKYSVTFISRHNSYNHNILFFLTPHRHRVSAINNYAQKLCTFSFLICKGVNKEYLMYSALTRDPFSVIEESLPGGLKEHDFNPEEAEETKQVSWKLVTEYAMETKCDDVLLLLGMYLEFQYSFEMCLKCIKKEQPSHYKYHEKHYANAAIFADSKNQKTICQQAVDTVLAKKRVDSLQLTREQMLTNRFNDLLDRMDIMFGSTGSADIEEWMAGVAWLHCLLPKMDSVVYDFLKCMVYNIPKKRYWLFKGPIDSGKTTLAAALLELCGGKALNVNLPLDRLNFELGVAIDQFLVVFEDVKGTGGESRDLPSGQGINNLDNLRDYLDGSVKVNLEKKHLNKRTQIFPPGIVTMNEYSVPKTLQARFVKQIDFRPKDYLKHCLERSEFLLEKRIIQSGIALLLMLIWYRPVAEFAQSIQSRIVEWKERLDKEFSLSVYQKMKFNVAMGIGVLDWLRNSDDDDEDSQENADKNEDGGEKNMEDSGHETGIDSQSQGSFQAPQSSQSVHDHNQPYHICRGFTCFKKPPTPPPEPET

inhibition, inactive:
O=C(CCN1CCN(c2ccc(Cl)cc2)CC1)Nc1nccs1 17.1%
COC(=O)c1ccc(CN2CCC(n3nccc3NC(=O)C3CCCC3)CC2)cc1 20%
O=C(COC(=O)C1(c2ccccc2)CC1)NNC(=O)c1ccccc1 11.2%
COc1cc(C=O)ccc1OCCOCCOc1cc(C)ccc1Cl 10.5%
O=C(c1ccc(-c2ccc([N+](=O)[O-])cc2)o1)N1CCCCC1 9.33%
O=C(O)c1cc(-c2ccc(/C=C3\NC(=O)N(c4ccc(Cl)cc4)C3=O)o2)ccc1Cl 31.3%
Cc1ccc(N2NC(=O)/C(=C/c3ccc(-c4ccc(Cl)c(C(=O)O)c4)o3)C2=O)cc1 14.8%
CCOC(=O)CN1C(=O)S/C(=C\c2ccc(-c3ccc(C(=O)O)c(Cl)c3)o2)C1=O 17%
Cc1ccc(N2NC(=O)/C(=C/c3ccc(-c4ccc(Cl)c(C(=O)O)c4)o3)C2=O)cc1C 33.6%
C#CCN1C(=O)S/C(=C\c2ccc(-c3ccc(Cl)c(C(=O)O)c3)o2)C1=O 11.9%
O=C(O)c1cc(-c2ccc(/C=C3/SC(=S)N(Cc4ccccc4)C3=O)o2)ccc1Cl 24.7%
O=C(CCN1C(=O)C2CC=C(Cl)CC2C1=O)Nc1ccccc1O (stereo unspecified) 3.99%
C/C(=N\Nc1ccc(C(=O)O)cc1)c1ccc(S(=O)(=O)NCc2ccco2)cc1 11%
CCc1cccc(C)c1NC(=O)c1ccc2c(c1)CCN2S(C)(=O)=O 1.63%
Nc1ccc2c(c1)C(=O)c1ccccc1C2=O 7.9%
Nc1ccc2c(c1)Cc1cc([N+](=O)[O-])ccc1-2 7.98%
CC(=O)N1CCN(C(=O)CSc2nc3c(cnn3-c3ccccc3)c(=O)[nH]2)CC1 2.65%
Cc1cccc2cc(CN(CCCN3CCOCC3)Cc3nnnn3C(C)(C)C)c(=O)[nH]c12 10%
O=C(Nc1ccccc1Cl)N1CCSc2ccccc21 5.32%
Cc1nnc2n(-c3ccccc3)c(=O)c3ccccc3n12 -1.7%
COCCCn1c(=O)c2ccccc2n(Cc2ccccc2)c1=O 7.67%
COCCCn1c(=O)c2ccccc2c2ccccc2c1=O -0.58%
CCCn1c(=O)c2ccccc2n2c(SCC(N)=O)nnc12 9.05%
CCCn1c(=O)c2ccccc2n2c(SCC(=O)c3ccccc3)nnc12 16.8%
CCCCCn1c(=O)c2ccccc2n2c(CCl)nnc12 15.8%
CCCCn1c(=O)c2ccccc2c2ccccc2c1=O 3.41%
COc1cccc(-n2c(SCC(N)=O)nc3ccccc3c2=O)c1 4.09%
Cn1c(CNC(=O)C(Cc2ccccc2)NC(=O)c2cccc(F)c2)cc(=O)n(C)c1=O (stereo unspecified) -0.65%
O=C(NNC(=O)c1ccc[nH]1)c1cc(Cl)cc(Cl)c1 10.3%
COc1ccccc1C(=O)NNC(=O)c1ccc(NS(=O)(=O)c2cccs2)cc1 16.7%
O=S(=O)(c1ccccc1)N1CCN(Cc2ccc(Cl)cc2)CC1 10.3%
O=C1CCCC/C1=C/Nc1cccc(C(F)(F)F)c1 18.4%
CC1SCC(NC(=O)c2ccccc2Cl)CS1 (stereo unspecified) 8.46%
CC(=O)OCCN1C(=O)c2cccc3cc([N+](=O)[O-])cc(c23)C1=O 14.1%
Cc1ccc(-c2[nH]ncc2C(=O)c2ccc(Br)cc2)c(O)c1 7.57%
CCCN1C(=O)C(NC(=O)c2ccncc2)(C(F)(F)F)C2=C1CC(C)(C)CC2=O (stereo unspecified) -1.41%
Cc1ccc(/C=C/c2onc(C)c2S(=O)(=O)N2CCC(C(=O)NC(C)(C)C)CC2)cc1 2.7%
CC(C)C(=O)Nc1cccc(-c2csc(-c3ccccc3)n2)c1 -59.4%
CC(C)C(=O)Nc1ccc(-c2csc(-c3ccccc3)n2)cc1 1.63%
CCOC(=O)Cc1csc(NC(=O)/C=C/c2cccc(Br)c2)n1 -3.33%
COc1cc(C(=O)Nn2c(C)nc3ccccc3c2=O)cc(OC)c1OC 7.45%
CC(C)c1ccc(/C=C2\C(=N)N3N=C(CC(=O)N4CCCCC4)SC3=NC2=O)cc1 36.9%
CCc1ccc(/C=C2\C(=N)N3N=C(CC(=O)N4CCCCC4)SC3=NC2=O)cc1 10.1%
Cc1ccc(/C=C2/C(=N)N3N=C(CC(=O)N4CCCC4)SC3=NC2=O)cc1 30.2%
CSc1ccc(/C=C2\C(=N)N3N=C(CC(=O)N4CCCCC4)SC3=NC2=O)cc1 26.3%
COc1ccc(/C=C2/C(=N)N3N=C(CC(=O)N4CCCC4)SC3=NC2=O)cc1OC 14.2%
CSc1ccc(/C=C2/C(=N)N3N=C(CC(=O)N4CCCC4)SC3=NC2=O)cc1 12.1%
C=CCOc1ccc(/C=C2/C(=N)N3N=C(CC(=O)N4CCCC4)SC3=NC2=O)cc1OC 11.3%
Cc1ccc(/C=C2\C(=N)N3N=C(CC(=O)N4CCCCC4)SC3=NC2=O)cc1 26.9%
COc1cc([N+](=O)[O-])ccc1NC(=O)CCCOc1cc(C)ccc1C 8.46%
CCOC(=O)c1nn(-c2ccc(Cl)cc2)c2nc(Nc3ccccc3)cc(=O)n12 5.22%
COc1ccc(C(=O)Nc2ccc(C)cc2C(=O)c2ccccc2)c(OC)c1 5.96%
Cc1ccccc1CNC(=O)c1ccccc1N 14.8%
CCn1cc(/C=C/C(=O)Nc2ccn(Cc3c(F)c(F)c(F)c(F)c3F)n2)cn1 -8.72%
NC(=O)c1ccc(NC(=O)CSc2cn(CC(=O)N3CCOCC3)c3ccccc23)cc1 2.11%
COc1ccc(Nc2ccc(Cl)nn2)cc1 17.6%
C/C(=N\Nc1ncc(Br)cn1)c1cccc([N+](=O)[O-])c1 10.7%
Cc1ccc(/C=C2/C(=N)N3N=C(CC(=O)N4CCCC4)SC3=NC2=O)o1 -4.18%
N=C1/C(=C\c2ccc(Br)o2)C(=O)N=C2SC(CC(=O)N3CCOCC3)=NN12 36.3%
Cc1cccc(C(=O)NNC(=O)CCn2nnc3ccccc32)c1 1.08%
COCc1cc(C)nc(SCC(=O)Oc2ccccc2)c1C#N 15.3%
COCc1cc(C)nc(SCC(=O)Oc2ccc(Cl)cc2)c1C#N 16%
Cc1cc(C(F)(F)F)nn1Cc1n[nH]c(=S)n1-c1ccc(F)cc1 15.9%
CS(=O)(=O)c1ccc(Cl)c(NC(=O)C2CCCN(C(=O)c3ccc(Cl)cc3)C2)c1 (stereo unspecified) 6.85%
COc1ccc(C(=O)NC(C(=O)NCC(=O)Nc2c(C)cccc2C)C(C)C)cc1 (stereo unspecified) 3.58%
Cc1nn(CC(=O)N2CCOCC2)c(=O)c2nn(-c3ccccc3)c(C)c12 1.18%
COc1cc(O)c(C(CCN2CCN(c3ccccc3)CC2)c2ccc3c(c2)OCO3)c(OC)c1 (stereo unspecified) 7.18%
CC(=O)Oc1ccc2c(C)cc(=O)oc2c1 17%
CC(=O)Oc1cc2oc(=O)cc(C)c2cc1Cl 14.8%
CN(C(=S)Nc1ccc(Oc2ccccc2)cc1)c1ccc(O)cc1 21.8%
CC(C)(C)c1ccc(/C=N/NC(=S)Nc2cccnc2)cc1 9.92%
COc1ccc(O)c(/C=N/NC(=S)Nc2cccnc2)c1 25.1%
CC(C)N(C(=S)Nc1cccnc1)c1ccccc1 12.6%
Fc1ccc(/C=N/NC(=S)Nc2cccnc2)cc1 7.01%
Fc1cccc(F)c1/C=N/NC(=S)Nc1cccnc1 24.5%
NC(=O)c1ccc(NC(=O)CCCNC(=O)c2ccc(Cl)cc2)cc1 8.64%
CCc1ccc(C2=NNC(=Nc3cccc(S(=O)(=O)N(C)C)c3)SC2)cc1 4.35%
CCC(C)N(C(=O)c1csnn1)C(C(=O)NC1CCCC1)c1c(F)cccc1Cl (stereo unspecified) 7.33%
CCN(CC)CCNC(=O)c1ccc(NC(=O)c2ccc(C(=O)c3ccccc3)cc2)cc1 37.6%
Cc1ccc(S(=O)(=O)N2CCOC2CNC(=O)C(=O)NCCc2c[nH]c3ccccc23)cc1 (stereo unspecified) -3.07%
O=C(NCCc1c[nH]c2ccccc12)C(=O)NCC1OCCCN1S(=O)(=O)c1ccccc1 (stereo unspecified) 16.5%
COc1ccc(O)c(C(=O)c2cnc3c(c2)c(=O)[nH]c(=O)n3C)c1 3.44%
Fc1ccc(/C=N\Nc2cccc(F)c2)cc1 8.31%
Cc1ccc(N(C(=O)Cc2c[nH]c3ccccc23)C(C(=O)NC2CCCCC2)c2ccco2)cc1 (stereo unspecified) -1.52%
CN(C)CCCOc1ccc2c(c1)Sc1ccccc1CC2=O -4.85%
Oc1cc(O)c2c(c1)O[C@H](c1ccc(O)c(O)c1)[C@H](O)C2 37.1%
O=C1c2c(O)cc(O)cc2O[C@H](c2ccc(O)c(O)c2)[C@@H]1O 5.87%
O=C1c2c(O)cc(O)cc2O[C@H](c2ccc(O)c(O)c2)[C@H]1O 7.35%
O=C(O[C@@H]1Cc2c(O)cc(O)cc2O[C@@H]1c1cc(O)c(O)c(O)c1)c1cc(O)c(O)c(O)c1 -0.22%
COc1cc(C(=S)N2CCOCC2)cc(OC)c1OS(=O)(=O)c1ccc(C)cc1 3.46%
Cc1csc(Sc2ccc([N+](=O)[O-])cc2C(=O)OCC(=O)NC2CCCC(C)C2C)n1 (stereo unspecified) 16.8%

From PubChem BioAssay AID1903 (Southern Research Specialized Biocontainment Screening …, 2009)
